MITF primary = inhibitors of human MITF | O75030 | inhibition, % at 2.6 µM | AID 1259374 | AlphaScreen MITF homodimerization, bead proximity signal | actives 0.91% (n = 650,000); in the data active = inhibition above about 50%;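 note: 0% = vehicle wells with protein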
TEAD-YAP block = TEAD-YAP interaction inhibition; inhibition, % at 9.12 µM; HEK-TIYL cells, TEAD-Gal4/YAP UAS-luciferase luminescence; actives 1.4% (n = 640,000); in the data active = inhibition above about 32%;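 note: 0% = median of test compound wells and 100% = reference inhibitor wells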
GPR151 ag = activates the human receptor GPR151 | Q8TDV0 | PathHunter beta-arrestin GPR151 cells, luminescence | activation, % at 11.2 µM | actives 1% (n = 650,000) | AID 1508602; in the data active = activation above about 4.9%;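 note: 0% = median of compound wells and 100% = cells with positive control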
FBW7 act = activators of human E3 ligase FBW7; AlphaScreen FBW7–phospho-cyclin E peptide binding, activator screen; AID 1259310; normalized activity (activation), % at 26.1 µM; actives 0.13% (n = 650,000); Q969H0; in the data active = normalized activity above about 1.9%;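 note: purified mutant Fbw7 with reduced substrate affinity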
MITF confirm = confirmation of human MITF inhibitors; shares compounds with MITF primary; AlphaScreen MITF homodimerization, biotin/His-MITF beads; inhibition, % at 2.6 µM; actives 16% (n = 4,700); AID 1259372;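 active = inhibition above a cutoff derived from the DMSO control wells, cut at about 28% in these data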;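 note: 0% = MITF dimer wells with DMSO only; inhibitors lower the bead chemiluminescence by keeping MITF from dimerizing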
AS interf DR = counter-screen: compounds optically interfering with AlphaScreen | shares compounds with MITF primary | AlphaScreen optical interference counterscreen, cell-free | IC50, µM | actives 6% (n = 480); call rule not given here
AS interf ctr = counter-screen: compounds optically interfering with AlphaScreen | shares compounds with MITF primary | LysRS AlphaScreen counterscreen, signal interference, triplicate | inhibition, % at 2.6 µM | actives 7.6% (n = 4,700);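 active = inhibition above a cutoff derived from the DMSO control wells, cut at about 30% in these data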
* hit, by the source's call; ! = repeats disagree. Shown are actives, neighbours in structure and some others; about 3.4% of the full set was active somewhere.

How did Clc1cccc(CN2CCN(Cc3ccccc3Br)CC2)c1 do in these assays?
MITF primary: 77.4*; TEAD-YAP block: -6.2; GPR151 ag: -1.1; FBW7 act: -0.1; MITF confirm: 9.4; AS interf ctr: 4.3

How did O=C(O)CSc1cc(Cl)c2nonc2c1[N+](=O)[O-] do in these assays?
MITF primary: 87.3*; TEAD-YAP block: 13.3; GPR151 ag: 0.6; FBW7 act: 0.1; MITF confirm: 84.7*; AS interf DR: >6.6; AS interf ctr: 20.7

Results for CCOC(=O)C1C2NC(=S)N(c3ccccc3)C1(C)Oc1cc(OC)ccc12 (configuration not stated) ?
MITF primary: 52.5*; TEAD-YAP block: -8.1; GPR151 ag: -0.5; FBW7 act: -0.6; MITF confirm: 47.1*; AS interf DR: >6.4; AS interf ctr: 29.7

What do the screens show for `O=C(Oc1cccc2cccnc12)c1cccc(S(=O)(=O)N2CCCCCC2)c1`?
MITF primary: -3.6; TEAD-YAP block: 0.9; GPR151 ag: -0.8; FBW7 act: -0.1

What do the screens show for `Cc1ccc([N+](=O)[O-])cc1NC(=O)C1C(C)(C)C1(C)C`?
MITF primary: -12.0; TEAD-YAP block: -3.5; GPR151 ag: 0.2; FBW7 act: -0.2

Results for CCN1CCN(Cc2cccc(Cl)c2Cl)CC1 ?
MITF primary: 50.5; TEAD-YAP block: 0.8; GPR151 ag: -0.4; FBW7 act: -0.6

What do the screens show for `CCN1CCN(Cc2ccc(OC)c(C)c2C)CC1`?
MITF primary: 53.4*; TEAD-YAP block: 8.6; GPR151 ag: -0.4; FBW7 act: 0.0; MITF confirm: 0.2; AS interf ctr: 3.4

Results for Cc1nc2c3ccccc3[nH][n+]2c(C)c1C ?
MITF primary: 6.2; TEAD-YAP block: -1.4; GPR151 ag: 0.8; FBW7 act: -0.1

Results for CCOC(=O)C1=C(C)NC(C)=C2C(=O)Oc3ccccc3C12 (configuration not stated) ?
MITF primary: -3.2; TEAD-YAP block: 0.5; GPR151 ag: 0.5; FBW7 act: 0.1

How did CN1CCN(Cc2coc3ccccc3c2=O)CC1 do in these assays?
MITF primary: 51.4*; TEAD-YAP block: 55.5*; GPR151 ag: 3.1; FBW7 act: 0.1; MITF confirm: 0.8; AS interf ctr: 8.0

How did CN1CCN(Cc2ccc(O)c3ncccc23)CC1 do in these assays?
MITF primary: 94.1*; TEAD-YAP block: -5.4; GPR151 ag: 0.0; FBW7 act: -2.1; MITF confirm: 105.6*; AS interf ctr: 100.6*

What do the screens show for `COc1ccc(CCNCc2ccc(OC)cc2)cc1`?
MITF primary: 21.1; TEAD-YAP block: 8.1; GPR151 ag: -0.6; FBW7 act: 0.1

How did COc1cccc(CN2CCN(Cc3ccc(C)cc3)CC2)c1 do in these assays?
MITF primary: 77.2*; TEAD-YAP block: -12.4; GPR151 ag: -0.5; FBW7 act: -0.1; MITF confirm: 8.2; AS interf ctr: 1.4

Results for O=C(O)COc1ccc(C=C2C(=O)NC(=O)NC2=O)cc1Br ?
MITF primary: 14.4; TEAD-YAP block: -8.4; GPR151 ag: 0.2; FBW7 act: -0.5

What do the screens show for `COc1cc(CN2CCN(C(C)C)CC2)cc(OC)c1OC`?
MITF primary: 82.2*; TEAD-YAP block: 5.4; GPR151 ag: -0.9; FBW7 act: -0.2; MITF confirm: 2.6; AS interf ctr: 17.6

What do the screens show for `CN1CCN(Cc2cccc3ccccc23)CC1`?
MITF primary: 38.8; TEAD-YAP block: 11.8; GPR151 ag: -0.4; FBW7 act: -0.2

Results for COc1cccc(CN2CCN(Cc3ccccc3Cl)CC2)c1 ?
MITF primary: 85.7*; TEAD-YAP block: -11.4; GPR151 ag: -0.3; FBW7 act: 0.0; MITF confirm: 25.8; AS interf ctr: 13.2

Results for CCOC(=O)C1C2NC(=S)N(CC)C1(C)Oc1ccc(Br)cc12 (configuration not stated) ?
MITF primary: 53.1*; TEAD-YAP block: 14.5; GPR151 ag: 1.1; FBW7 act: -0.2; MITF confirm: 31.2*; AS interf DR: >6.31; AS interf ctr: 24.9

How did Cc1ccc(CN2CCN(Cc3ccc4c(c3)OCO4)CC2)cc1 do in these assays?
MITF primary: 45.9; TEAD-YAP block: 0.9; GPR151 ag: -1.1; FBW7 act: 0.1

How did COc1cccc(CN2CCN(c3ccc(C(C)=O)cc3)CC2)c1 do in these assays?
MITF primary: 63.9*; TEAD-YAP block: -6.4; GPR151 ag: -0.2; FBW7 act: 0.1; MITF confirm: 8.8; AS interf ctr: 3.2

How did COc1ccc(CCNCc2cc(OC)c(OC)c(OC)c2)cc1OC do in these assays?
MITF primary: 40.6; TEAD-YAP block: 13.3; GPR151 ag: -1.1; FBW7 act: 0.2

Results for CN1CCN(CCC(=O)OC2CC3CCC(C2)N3C)CC1 (configuration not stated) ?
MITF primary: 8.8; TEAD-YAP block: 4.5; GPR151 ag: 1.0; FBW7 act: 0.1

What do the screens show for `COc1ccc(CCNCc2ccc(OC)c(OC)c2)cc1`?
MITF primary: 51.2*; TEAD-YAP block: 5.7; GPR151 ag: -1.2; FBW7 act: 0.0; MITF confirm: -0.8; AS interf ctr: -6.3

Results for CN[C@@H]1[C@@H](O)[C@@H](O[C@@H]2[C@@H](O)[C@H](O[C@H]3O[C@H]([C@@H](C)NC)CC[C@H]3N)[C@@H](N)C[C@H]2N)OC[C@]1(C)O (tested in a mixture with another compound) ?
MITF primary: -8.1; GPR151 ag: -1.5; FBW7 act: 0.1

What do the screens show for `Cc1ccc(-n2c(/C=C/c3ccccc3C(F)(F)F)nc3ccccc3c2=O)cc1`?
MITF primary: 15.2; TEAD-YAP block: 0.9; GPR151 ag: 1.3; FBW7 act: -0.1

Results for COc1ccc(CN2CCN(C(=O)COc3ccc(Cl)cc3)CC2)cc1OCc1ccccc1 ?
MITF primary: 58.7*; TEAD-YAP block: 9.0; GPR151 ag: 0.5; FBW7 act: -0.2; MITF confirm: 2.8; AS interf ctr: 10.9

What do the screens show for `O=C(CN1CCN(C(=O)COc2ccccc2F)CC1)c1cccs1`?
MITF primary: 50.6*; TEAD-YAP block: 12.2; GPR151 ag: 2.1; FBW7 act: -0.2; MITF confirm: 7.1; AS interf ctr: 19.9

How did COc1cccc(CN2CCN(Cc3ccccc3Br)CC2)c1 do in these assays?
MITF primary: 72.8*; TEAD-YAP block: -6.2; GPR151 ag: -0.5; FBW7 act: 0.0; MITF confirm: 6.3; AS interf ctr: 15.5

How did Cc1ccccc1S(=O)(=O)Cc1ccc(C(=O)N2CCC3(CC2)OCCO3)o1 do in these assays?
MITF primary: 6.7; TEAD-YAP block: 8.4; GPR151 ag: 0.5; FBW7 act: -0.4

How did O=[N+]([O-])c1ccccc1C[N+]12CCC(CC1)C(C(O)(c1cccs1)c1cccs1)C2 (configuration not stated) do in these assays?
MITF primary: -1.9; TEAD-YAP block: -0.1; GPR151 ag: 0.1; FBW7 act: -0.1

What do the screens show for `O=P(O)(O)C(Cl)(Cl)P(=O)(O)O`?
MITF primary: 77.1*!; TEAD-YAP block: -7.2; GPR151 ag: 1.4; FBW7 act: -0.2; MITF confirm: 62.5*; AS interf ctr: -7.3

Screening data from PubChem.
